DT40 TDP1 CPT: growth inhibition of DT40 Tdp1-/-;hTDP1 cells with camptothecin (screen for TDP1 inhibitors); chicken DT40 Tdp1-/-;hTDP1 cells + 20 nM CPT, ATP luminescence, 48 h; Potency, µM (highest dose often 46.2 µM), for the others: at the highest dose activity change, negative = growth inhibition, actives largely listed as inhibitors; hit rate 12% among 420,000; AID 686979; also: % is scaled to controls: 0 for no effect and ±100 for the full control effect; nearly all actives have a fitted effect of over 55% in size
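Cell growth measured by CellTiter-Glo luminescence after a minimum 48 h, 37 C compound exposure with 20 nM CPT in Tdp1-knockout DT40 cells stably expressing hTDP1, seeded 400/well; qHTS titration format.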
TDP1 block: inhibitors of human tyrosyl-DNA phosphodiesterase TDP1; Q9NUW8; recombinant TDP1, AlphaScreen DNA substrate cleavage; Potency, µM (titrated, usually from 130 µM), for inactives: at the highest dose activity change, negative = inhibition, usual class: inhibitors; hit rate 0.28% among 350,000; AID 485290; also: % is scaled to controls: 0 for no effect and ±100 for the full control effect; nearly all actives have a fitted effect of over 40% in size
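E. coli-derived human Tdp1, 1 nM final. Cpd preinc 15 min RT; substrate 15 nM final, 5 min RT; AS bead mix 10 ug/ml final, 10 min RT. Signal loss = tyrosine-FITC cleavage. No-enzyme wells = max signal.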
ClpP mod: qHTS Assay for Activators of ClpP; ATP-dependent Clp protease proteolytic subunit (Bacillus subtilis (strain 168)), P80244; purified B. subtilis ClpP, FRET peptide cleavage, 20 min; Potency, µM (highest dose often 57.5 µM), without a hit: top-dose activity change, negative = active; hit rate 1.9% among 340,000; AID 651965, 2013; active = well fitted falling curve with a large enough effect; inconclusive = small, poorly fitted or top-dose-only effect; inactive = no such curve, though single readings can be large or run the other way; also: the source files actives as falling curves though it sought activators and does not explain the sign; nearly all actives have a fitted effect of over 65% in size
Target sequence (P80244 whole entry, looked up): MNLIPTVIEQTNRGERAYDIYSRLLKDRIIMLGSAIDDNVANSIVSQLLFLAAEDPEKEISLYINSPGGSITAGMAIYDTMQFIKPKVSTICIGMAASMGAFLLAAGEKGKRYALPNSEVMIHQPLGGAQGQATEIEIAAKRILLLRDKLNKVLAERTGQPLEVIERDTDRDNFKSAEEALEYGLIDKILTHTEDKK
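Purified B. subtilis ClpP, 10 microg/mL final in Tris/HCl pH8 with KCl, BSA, glycerol and Tween-20, cleaved an Abz/nitrotyrosine-quenched decapeptide. Fluorescence (ex 320, em 430) was read at 0 and 20 min at room temperature. Delta was normalized to 5.8 microM ADEP and DMSO/no-enzyme controls.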
DT40 TDP1 no CPT: qHTS for Inhibitors of human tyrosyl-DNA phosphodiesterase 1 (TDP1): qHTS in cells in absence of CPT; DT40 Tdp1-/- hTDP1 cells, no CPT, ATP luminescence, 48 h; Potency, µM (titrated, usually from 46.2 µM), without a hit: at the top dose activity change, negative = growth inhibition, usual class: inhibitors; hit rate 15% among 420,000; also: % is scaled to controls: 0 for no effect and ±100 for the full control effect; nearly all actives have a fitted effect of over 55% in size
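Cells were dispensed at 400 per well, compounds added by pin tool, plates incubated ≥48 hr at 37 °C, then CellTiter-Glo added for 30 min at room temperature before luminescence reading. Line: DT40 Tdp1-/- complemented with hTDP1; camptothecin omitted.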
* marks the source's active call; other numbers are inactive results; u = inconclusive; x = no result shown; ! = not confirmed by another sample; [ ] = another dose, or the depositor's remark. This is a sample that favours compounds with a hit; in the whole collection about 17% have one here. Unless noted, calls follow the shape of the dose curve; as a rule, active = well fitted curve in the direction sought with a large enough effect; inconclusive = small, poorly fitted or top-dose-only effect, or another doubt; inactive = no such curve, though single readings can be large; an effect the other way counts as inactive or inconclusive. Potency is read from the fitted curve at half-maximal effect.

SMILES	DT40 TDP1 CPT	TDP1 block	ClpP mod	DT40 TDP1 no CPT
CC1=CC(C)(C)N(C(=O)CSc2nncn2C)c2ccccc21	-6%	-2%[56.1 µM]	1%	-20%
CCOC(=O)c1c(S(=O)(=O)NCC(=O)N(C)Cc2ccccc2)c(C)n(C)c1C	-19%	4%	-3%	-13%
CCCN(C1CCS(=O)(=O)C1)S(=O)(=O)c1ccc(F)cc1 (centres undefined)	11%	x	x	-17%
CCC(C)(C)C(=O)O[C@@H]1C[C@@H](C)C=C2C=C[C@H](C)[C@H](CC[C@@H]3C[C@@H](O)CC(=O)O3)[C@H]21	24µM*	10%	x	19µM*
Cc1scc(C(=O)N/N=C/c2ccc(Cl)s2)c1C	u	-1%	1%	16µM*
COc1cc(-c2nnc(-c3ccccc3)o2)cc(OC)c1OC	16µM*	-1%[56.1 µM]	u	12µM*
CCCC[C@@H]1C[C@H]1C(NC(=O)c1cccnc1)c1ccc(-c2ccccc2)cc1 (some centres undefined)	x	6%	x	x
CCCCN(C)CCCNC(=O)C1CCN(S(=O)(=O)CCC)CC1	-10%	3%	0%	-7%
CCOc1ccc(C(=O)NC2CC(=O)N(c3ccc(C)cc3)C2)cc1OCC (centres undefined)	-5%	3%	-3%	u
Cc1ccc(Nc2cc(C)nc(N3CCOCC3)n2)c(C)c1	-7%	2%	0%	u
CCN(CC)S(=O)(=O)c1ccc(N2CCN(c3ccccc3OC)CC2)c(N)c1	9.2µM*	8%	x	7.3µM*
COc1ccc(CNC(=S)Nc2ccc3nc(N4CCN(C)CC4)cc(C)c3c2)cc1	u	9%	x	u
CC1=C(C(=O)Nc2ccccc2C)C(c2ccc[nH]2)n2ncnc2N1 (centres undefined)	u	x	-6%	u
CC(C)CNc1ncnc2c1ncn2[C@H]1CN(C2CCCC2)C[C@@H](CO)O1	-23%	x	-3%	u
CCOC(=O)c1c(CN2CCOCC2)n(-c2ccccc2)c2cc(Br)c(OC)cc12	16µM*	-5%	-1%	21µM*
O=C1NC(c2cccc(OCc3ccccc3)c2)Nc2ccccc21 (centres undefined)	1.5µM*	x	32µM*	1.2µM*
C[C@@H]1NC(=O)c2cc([N+](=O)[O-])cc(I)c2NCCCC[C@@H](C(N)=O)NC(=O)[C@H](CC(N)=O)NC1=O	-4%	u	2%	2%
O=C(Nc1ccc(Cl)cc1)c1cc(S(=O)(=O)NC2CCCCCC2)ccc1F	u	8%	-13%	u
CCc1ccc(NC(=O)c2cc3c(COC(C)=O)cnc(C)c3oc2=O)cc1	u	4%	0%	u
COc1ccc2nc3sc(C(=O)Nc4cc(Cl)c(OC)cc4OC)cc3cc2c1	u	2%	-2%	5.8µM*
O=C1S/C(=C\C=C\c2ccco2)C(=O)N1c1ccc(O)cc1	18µM*	0%	3%	u
O=C(CSc1ccc(F)cc1)NCCc1ccc(Cl)cc1	-20%	x	x	u
O=C(CSc1nnc(-c2cccnc2)o1)Nc1ccccc1F	-19%	-2%	x	u
NC(=O)CC(NC(=O)c1ccccc1)c1ccc(NC2CCCCCCC2)c([N+](=O)[O-])c1 (centres undefined)	23µM*	x	0%	23µM*
CC(=O)N1CC2(CC(c3ccccc3F)=NO2)CN1c1ccc(Cl)cc1 (centres undefined)	u	x	-3%	u
SMILES	DT40 TDP1 CPT	TDP1 block	ClpP mod	DT40 TDP1 no CPT
Cc1cc(Cl)c2ccccc2n1	23%	3%	1%	-10%
CCN(CC)C(=O)c1cc([N+](=O)[O-])cc2c1-c1ccc([N+](=O)[O-])cc1C2=C(C#N)C#N	0.65µM*	8%	x	16µM*
Cc1ccsc1CN(C)Cc1nc(C2CC2)no1	30%	-1%	x	1%
Cc1cccc(C)c1Nc1c(-c2cccs2)nc2ncccn12	21µM*	-4%[12.3 µM]	0%	u
O=C(COc1ccc(Cl)cc1)N1N=C(c2cccs2)CC1c1ccco1 (centres undefined)	26µM*	x	x	16µM*
COC(=O)c1sc2nc(-c3ccccc3)c3c(c2c1N)CCCC3	-10%	1%	u	-26%
CC(C)(C)c1ccc(-n2ncc3c2CCCC3NC(=O)CN2CCOC2=O)cc1 (centres undefined)	18µM*	4%	0%	16µM*
CCCOc1ccc(-c2nc(-c3ccc(N)cc3)cs2)cc1	x	1%	x	x
CCN(CC)C(=O)Cn1ncc2c([nH]c3ccc(C)cc32)c1=O	6%	1%	u	-3%
COc1ccccc1C(=O)Nc1ccc(C(=O)OCc2cc(=O)n3nc(C)sc3n2)cc1	u	4%	-27%	u
CN(CC(=O)N1CCN(Cc2ccccc2)CC1)C(=O)Cc1cccc2ccccc12	13µM*	1%[56.1 µM]	-20%	13µM*
Cc1oc2c(C)c3oc(=O)c(CCC(=O)N4CCCCC4)c(C)c3cc2c1C	15µM*	2%	u	10µM*
Cc1ccc(Nc2c(-c3ccc(N(C)C)cc3)nc3ncccn23)cc1	u	0%	x	u
Cc1nn2c(=O)cc(COC(=O)c3cccc(NC(=O)COc4ccccc4C)c3)nc2s1	18µM*	1%	4%	21µM*
CCCCCCCCCCC[C@@H](C[C@@H]1OC(=O)[C@H]1CCCCCC)OC(=O)[C@H](CC(C)C)NC=O	u	13%	1%	18µM*
O=C(CNC(=O)c1ccc(F)cc1)c1ccc(Cl)cc1	u	3%	x	u
CCC(C(=O)Nc1ccc(C(=O)OC)cc1)n1c(=O)c(-c2ccccc2NC(C)=O)nc2ccccc21 (centres undefined)	15µM*	9%	-14%	3.3µM*
COC(=O)c1sc2cccc(F)c2c1S(=O)(=O)NCc1ccc(F)cc1	-24%	8%	-30%	5%
CCc1ccc(S(=O)(=O)NCc2cn3cccc(C)c3n2)s1	18µM*	2%	-4%	16µM*
COc1ccc(C2CC(=O)Oc3c(C(CCN4CCN(c5ccccc5)CC4)c4ccc(N(C)C)cc4)c(OC)cc(OC)c32)cc1 (centres undefined)	-34%	24%	-3%	u
O=C(CN1C(=O)NC2(CCCc3ccccc32)C1=O)NCC(F)(F)F (centres undefined)	-8%	x	x	-9%
Cc1ccc(C)c(S(=O)(=O)N2CCCCC2CCNC(=O)C(=O)NCc2ccco2)c1 (centres undefined)	16µM*	6%	1%	8.2µM*
Cc1cc(C(=O)N/N=C/c2cc([N+](=O)[O-])ccc2O)c2ccccc2n1	5.2µM*	11%	1%	4.6µM*
CCc1ccccc1NC(=O)N1CCCn2nc(C)cc21	6%	8%	1%	-22%

Assay outcomes: PubChem, National Center for Advancing Translational Sciences (NCATS)
